# Test results taken from PubChem BioAssay.
# Several values for one entry are separate records, joined by “and”; a condition that tells them apart may be missing. Equal values may be shown once.
# Legend:
# [1] = test system: Human papillomavirus type 1a protein E7 (residues 44-93); test: small molecules binding HPV E7 44-93 – biochemical, small-molecule microarray, residues 44-93, 635 nm fluorescence, primary screen (AID 1108); settings: fluorescence 635 nm, higher = more signal;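 further: E7 fragment applied at 1 µg/mL in TBST for 1 h at 4 C; score combines spot fluorescence with its signal to noise ratio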
# [2] = hepatitis C replication reporter changes, two-sided – Huh7 cells, luciferase reporter, HCV replication inhibitor project, primary screen (AID 1109); settings: Huh7 HCV replicon luciferase reporter, 48 h; higher = more signal;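 further: huh7 hepatoma cells harbouring a luciferase neomycin HCV replicon reporter; luciferase luminescence as measure of HCV replicon replication; test concentration not given here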
# [3] = target: Left-right determination factor 2 (Homo sapiens) (UniProt O00292); test: small molecules binding LEFTY2 protein – biochemical, small-molecule microarray, 635 nm fluorescence scan, primary screen (AID 1110); settings: higher = more signal
# Left-right determination factor 2 (Homo sapiens), sequence (O00292 whole entry, looked up): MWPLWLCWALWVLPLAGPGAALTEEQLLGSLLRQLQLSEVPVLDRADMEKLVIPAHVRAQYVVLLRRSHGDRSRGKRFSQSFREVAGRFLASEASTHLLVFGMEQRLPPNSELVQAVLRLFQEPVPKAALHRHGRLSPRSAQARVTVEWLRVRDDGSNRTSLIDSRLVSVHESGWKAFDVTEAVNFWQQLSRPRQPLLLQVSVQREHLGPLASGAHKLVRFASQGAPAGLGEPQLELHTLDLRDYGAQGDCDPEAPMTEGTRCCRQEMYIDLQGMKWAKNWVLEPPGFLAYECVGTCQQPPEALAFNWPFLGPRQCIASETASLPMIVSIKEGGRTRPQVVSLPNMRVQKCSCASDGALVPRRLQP
# [4] = target: Calmodulin-1 (Homo sapiens) (UniProt P0DP23); test: small molecules binding calmodulin-1 with EGTA – biochemical, small-molecule microarray, Cy5-labelled CALM1, profiling panel (AID 1111); settings: Cy5-CALM1 binding fluorescence, higher = more signal;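 further: labelled calmodulin applied in Tris saline Tween buffer holding calcium plus EGTA and DTT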
# [5] = target: Calmodulin-1 (Homo sapiens) (UniProt P0DP23); test: small molecules binding Ca-loaded calmodulin-1 – biochemical, small-molecule microarray, Cy5-labelled CALM1, plus calcium, artefact control for SMM control-protein annotation, profiling panel (AID 1112); settings: Cy5-CALM1 binding fluorescence, higher = more signal;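 further: score merges spot fluorescence with signal to noise from triplicate slides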
# [6] = probe aWnt5a binding to arrayed compounds – biochemical, biotinylated probe, 635/667 nm fluorescence, primary screen (AID 1113); settings: higher = more signal; small-molecule microarray, probe aWnt5a, fluorescence unless noted;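 further: score merges 667 nm fluorescence intensity with signal-to-noise per printed feature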
# [7] = probe aShh binding to arrayed compounds – biochemical, biotinylated probe, 635/667 nm fluorescence, primary screen (AID 1114); settings: higher = more signal; small-molecule microarray, probe aShh, fluorescence unless noted;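 further: probe is biotin-labelled aShh protein from a stem cell growth factor screen; measures binding of labelled protein to compounds printed on the slide; score merges feature fluorescence at 667 nm with signal-to-noise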
# [8] = probe aNog binding to arrayed compounds – biochemical, biotinylated probe, 635/667 nm fluorescence, primary screen (AID 1115); settings: higher = more signal; small-molecule microarray, probe aNog, fluorescence unless noted;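 further: probe is biotinylated aNog protein used at 0.15 µg/mL for 1 h at 4 C; z-score combines 667 nm fluorescence of each spot with its signal to noise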
# [9] = target: Torsin-1A-interacting protein 1 (Homo sapiens) (UniProt Q5JTV8); test: compound microarray binding of lysate hLAP1 – cell lysate, small-molecule microarray, COS7 lysate, 635/667 nm fluorescence, primary screen (AID 1116); settings: 635 nm fluorescence, higher = more signal
# Torsin-1A-interacting protein 1 (Homo sapiens), sequence (Q5JTV8 whole entry, looked up): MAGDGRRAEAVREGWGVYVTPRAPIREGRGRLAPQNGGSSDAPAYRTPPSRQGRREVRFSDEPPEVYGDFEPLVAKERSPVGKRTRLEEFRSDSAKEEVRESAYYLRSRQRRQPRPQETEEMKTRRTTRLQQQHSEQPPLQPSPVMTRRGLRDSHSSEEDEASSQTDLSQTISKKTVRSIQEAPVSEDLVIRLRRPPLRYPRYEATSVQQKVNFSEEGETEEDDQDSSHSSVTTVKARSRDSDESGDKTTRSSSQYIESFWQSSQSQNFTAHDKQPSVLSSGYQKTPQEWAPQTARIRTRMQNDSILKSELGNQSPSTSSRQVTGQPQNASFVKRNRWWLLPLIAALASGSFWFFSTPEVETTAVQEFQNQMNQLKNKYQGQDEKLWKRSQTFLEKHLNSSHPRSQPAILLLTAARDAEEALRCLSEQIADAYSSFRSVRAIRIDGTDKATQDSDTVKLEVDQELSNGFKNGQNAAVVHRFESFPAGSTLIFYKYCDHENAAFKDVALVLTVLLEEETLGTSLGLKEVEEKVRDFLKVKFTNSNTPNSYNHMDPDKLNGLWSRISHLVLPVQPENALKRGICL
# [10] = target: Alpha-bungarotoxin (Bungarus multicinctus) (UniProt P60615); test: compounds binding labelled alpha-BTX control protein – biochemical, small-molecule microarray, Alexa647 label, 635/667 nm fluorescence, artefact control for SMM control protein annotation, profiling panel (AID 1117); settings: alpha-BTX-A647 binding fluorescence, higher = more signal
# Alpha-bungarotoxin (Bungarus multicinctus), sequence (P60615 whole entry, looked up): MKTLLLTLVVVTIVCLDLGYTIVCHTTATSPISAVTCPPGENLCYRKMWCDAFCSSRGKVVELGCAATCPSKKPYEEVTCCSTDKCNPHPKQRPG
Compound,composite z-score [1],z-score [2],composite z-score [3],composite z-score [4],composite z-score [5],composite z-score [6],composite z-score [7],composite z-score [8],composite z-score [9],composite z-score [10]
CN1CCc2nc(CO)c(CO)cc2C1,0.22,-0.365,0.357,-0.192,-0.657,-0.117,-0.138,-0.104,-0.115,-0.0299
C=C(CC1(CNP(=O)(c2ccccc2)c2ccccc2)CC1)c1ccccc1,-0.872,-1,0.165,1.22,0.442,0.0597,-0.273,1.01,0.836,-0.108
COC(=O)[C@H]1[C@H](c2ccccc2)C(=O)[C@]2(O)c3ccccc3O[C@@]12c1ccccc1,0.304,0.0741,0.832,0.384,-0.0524,-0.131,0.0048,-0.293,0.106,0.0914
COC(=O)C1(C)C=C2C(=C(C)C(=O)C2C)CN1 (stereo unspecified),-0.131,-0.0365,-0.412,-0.423,0.0902,-0.113,0.381,1.48,1.18,-0.313
CCCc1cc2c(n1Cc1cccc(Cl)c1)C(C)C1CN(C(=O)c3ccccc3)C(C)(C(=O)OC)C21 (stereo unspecified),0.226,-2.24,-0.587,2.18,1.37,-0.0445,0.261,1.71,2.22,0.818
CCCc1cc2c(n1Cc1ccc(C)cc1)C(C)C1CN(C(=O)c3ccccc3)C(C)(C(=O)OC)C21 (stereo unspecified),0.294,-1.33,-0.472,2.63,1.31,0.417,0.769,1,2.25,1.9
O=P(c1ccccc1)(c1ccccc1)N1CC2(CC2)CC(O)(c2ccccc2)C1 (stereo unspecified),1.04,-1.06,-1.1,1.04,1.08,0.435,-0.0553,1.6,1.58,0.41
CCCc1cc2c(n1Cc1ccco1)C(C)C1CN(C(=O)c3ccccc3)C(C)(C(=O)OC)C21 (stereo unspecified),0.0223,-1.28,0.392,1.9,0.425,0.117,0.239,1.65,1.4,0.899
COc1cc2c(cc1O)C(C)N(C)CC2 (stereo unspecified),-1.75,0.569,-0.603,1.58,1.24,0.0017,-0.0769,-0.343,0.0049,-0.613
C[C@H]1O[C@H]2C3=C(C(=O)[C@@H]4O[C@@H]4[C@@H]3O)[C@@H]1[C@@H]1[C@@H](C)OC=C3[C@@H](O)[C@H]4O[C@H]4C(=O)[C@]312,-1.18,-2.57,-0.107,-0.806,-0.447,-0.125,-0.0553,-0.252,-0.404,0.411
CCCC[C@@H]1C[C@H]1[C@@H](NP(=O)(c1ccccc1)c1ccccc1)c1ccc(Cl)cc1,-1.21,-0.657,-1.67,1.14,1.32,0.0403,0.254,0.633,-0.314,-0.0059
COC(=O)[C@H]1C(=O)c2ccccc2O[C@@](C(=O)OC)(c2ccccc2)[C@@H]1c1ccccc1,-0.853,-0.424,0.104,-0.558,-0.268,-0.0519,-0.352,-0.367,-0.271,-0.579
CCCc1cc2c(n1CCO)C(C)C1CN(C(=O)c3ccccc3)C(C)(C(=O)OC)C21 (stereo unspecified),-0.202,-1.27,-0.258,2.45,1.06,0.353,0.0545,1.85,2.26,2.61
CCc1cc2c(nc1CC)CCN(CCC(C)=NOC)C2,0.711,-1.06,0.802,-0.47,0.107,0.0375,-0.117,-0.148,1,-0.0978
CCOC(=O)[C@H]1CC=C2C(=O)Oc3ccc(Br)cc3[C@@H]21,0.891,-3.69,-1.91,1.27,0.0172,-0.0118,0.151,0.884,0.501,1.65
OCc1ccc(C2=CC(c3cccs3)N(Cc3cccc(OC(F)(F)F)c3)CC2)cc1 (stereo unspecified),-0.307,-1.07,0.198,-0.573,-0.411,-0.091,-0.138,-0.244,0.221,0.934
CCOC(=O)[C@H]1CC=C2C(=O)Oc3ccccc3[C@@H]21,0.252,-1.93,-0.562,-0.229,-0.42,-0.129,-0.366,0.356,-1.28,-0.0764

Compound,composite z-score [1],z-score [2],composite z-score [3],composite z-score [4],composite z-score [5],composite z-score [6],composite z-score [7],composite z-score [8],composite z-score [9],composite z-score [10]
OCc1ccc(C2=CC(C3CC3)N(Cc3sc4ccccc4c3Cl)CC2)cc1 (stereo unspecified),0.794,-1.68,0.401,0.0976,-0.481,-0.103,-0.0146,-0.0662,0.781,1.44
COC(=O)NCC=Cc1nc(CCC=CC(=O)O[C@H]2CC3CC(=O)O[C@@H](C=CCC(C)C)C[C@@H]4CC[C@H](C)[C@@H](C[C@@H](OC)C[C@H](C2)O3)O4)co1,-1.78,-3.46,-0.107,-0.421,-0.409,-0.179,-0.345,-0.0784,0.231,-0.684
COC(=O)[C@@]1(Cc2ccccc2)[C@H]2c3cc(C(=O)N(C)C)n(C)c3C[C@H]2CN1C(=O)c1ccccc1,-1.91,-1.42,-0.611,1.96,0.514,-0.107,0.214,1.65,2.25,0.0882
CN1CCC(c2ccc(CO)cc2)=CC1C1CC1 (stereo unspecified),0.0996,-0.954,0.163,-0.257,-0.691,-0.208,-0.0474,-0.198,-0.0443,0.0005
C=C(CC1(C(C)NP(=O)(c2ccccc2)c2ccccc2)CC1)c1ccccc1 (stereo unspecified),1.48,-1.52,-0.867,0.962,0.945,0.23,0.128,0.804,1.32,0.468
C[C@@H]1Cc2c(cnc3c2CN(C)CC3)CO1,-1.58,-0.491,0.894,-1.33,-0.882,-0.0221,0.149,-0.0689,-0.217,-0.138
COC(=O)[C@@]1(Cc2ccccc2)[C@H]2c3cc(C(=O)N(C)C)[nH]c3C[C@H]2CN1C(=O)c1ccccc1,-0.452,-0.454,-0.476,0.157,0.136,0.0037,0.333,0.629,0.533,-0.0856
CCCC=C(CCC)[C@@H](NP(=O)(c1ccccc1)c1ccccc1)c1ccccc1,1.28,-1.39,0.943,1.94,0.42,0.208,-0.106,-0.519,0.275,0.44
C[C@@H]1OC=C2[C@@H](O)[C@H]3O[C@H]3C(=O)[C@]23[C@H]1[C@H]1C2=C([C@@H](O)[C@H]4O[C@H]4C2=O)[C@@H]3O[C@@H]1C,-2.16,-1.29,0.425,-1.11,-0.718,-0.224,-0.2,-0.244,0.0387,-0.244
c1ccc(-c2cc3c(nc2-c2ccccc2)CCNC3)cc1,-0.903,-1.32,0.0196,-0.198,-0.0533,-0.184,-0.0626,0.0459,-0.19,0.913
C=C1C=C(Br)C2(OCCCO2)[C@H]2OC12 (stereo partly specified),–,–,–,–,–,–,–,–,–,-0.206
COC(=O)[C@@]1(Cc2ccc(F)cc2)[C@H]2c3cc(C(=O)N(C)C)[nH]c3C[C@H]2CN1C(=O)c1ccccc1,0.717,-0.0885,-0.193,0.366,-0.0836,0.0151 [setting not given],-0.343 [setting not given],0.519 [setting not given],0.125,0.125
CC1N(P(=O)(c2ccccc2)c2ccccc2)CC(O)(c2ccccc2)CC12CC2 (stereo unspecified),1.36 and 0.0155,-0.421 and -1.5,-1.22 and 0.326,-0.0346 and 1.63,0.595 and 1.02,0.151 and -0.131,0.535 and 0.377,0.915 and 1.68,1.23 and 1.28,-0.914 and -0.0679
COc1cc2c(cc1O)C=[N+](C)CC2,-2.1,-0.0523,-0.0898,-0.683,-0.399,-0.15,-0.138,-0.436,-0.347,-0.596
COC(=O)[C@H]1[C@@H](O)[C@@]2(O)c3c(OC)cc(OC)cc3O[C@@]2(c2ccc(OC)cc2)[C@@H]1c1ccccc1,0.828,1.91,0.473,0.371,-0.402,-0.0606,0.0684,0.117,0.537,0.611
CN1CCC(c2ccc(CO)cc2)=CC1c1cccs1 (stereo unspecified),-0.895,1.05,-0.0469,-0.0348,-0.556,-0.0685,-0.0769,-0.216,0.238,0.945
